# Screening data (PubChem)
# HP1b binding inh: HTS for Inhibitors of HP1-beta Chromodomain Interactions with Methylated Histone Tails. Chromobox protein homolog 1 (Homo sapiens), P83916. AlphaScreen HP1-beta / biotin-H3K9me3 peptide binding. Potency, µM (highest dose often 114 µM), for inactives: top-dose activity change, negative = inhibition, usual class: inhibitors. hit rate 0.56% among 390,000; note: nearly all actives have a fitted effect of over 70% in size
# Target sequence (P83916 whole entry, looked up): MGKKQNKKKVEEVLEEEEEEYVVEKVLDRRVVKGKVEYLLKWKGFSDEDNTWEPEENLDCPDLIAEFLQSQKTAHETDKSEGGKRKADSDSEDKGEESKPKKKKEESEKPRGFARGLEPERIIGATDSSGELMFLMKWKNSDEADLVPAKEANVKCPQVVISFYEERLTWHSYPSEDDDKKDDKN
#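 AlphaScreen: HP1-beta (50 nM) preformed 30 min with biotin-H3(1-18)K9me3 peptide (50 nM) in PBS pH 7.4, 0.01% Tween-20. Compound added for 30 min at RT, then streptavidin donor/nickel chelate acceptor beads (10 ug/mL) for 30 min.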
# G9a inh: qHTS Assay for Inhibitors of Histone Lysine Methyltransferase G9a; Histone-lysine N-methyltransferase EHMT2 (Homo sapiens), Q96KQ7; G9a H3K9 monomethylation, AlphaScreen, 2 h; Potency, µM (series often up to 102 µM), for inactives: top-dose activity, negative = inhibition, hits mostly inhibitors; hit rate 8.8% among 350,000; AID 504332, 2011; note: % is set by controls: 0 for no effect and ±100 for the full control effect; nearly all actives have a fitted effect of over 75% in size
# Target sequence (Q96KQ7 913-1193 limits assumed): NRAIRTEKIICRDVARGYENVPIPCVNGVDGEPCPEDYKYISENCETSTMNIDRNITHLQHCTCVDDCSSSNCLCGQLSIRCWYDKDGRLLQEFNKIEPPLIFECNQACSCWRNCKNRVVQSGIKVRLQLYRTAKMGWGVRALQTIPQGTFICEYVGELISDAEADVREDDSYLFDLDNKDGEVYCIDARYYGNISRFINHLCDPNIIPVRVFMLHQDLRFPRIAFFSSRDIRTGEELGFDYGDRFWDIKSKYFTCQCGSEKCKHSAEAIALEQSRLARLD
#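 Signal arises when biotinylated H3K9 peptide, once monomethylated, bridges streptavidin donor and antibody-captured acceptor beads. Enzyme at 20 nM was preincubated 15 min with test compounds; peptide 500 nM and SAM 20 uM then reacted for 2 h.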
# L3MBTL1 inh: qHTS Assay for the Inhibitors of L3MBTL1 | AlphaScreen L3MBTL1–H3K9me1 peptide binding | Potency, µM (highest dose often 57.1 µM), for the others: at the top dose activity, negative = inhibition, usual class: inhibitors | hit rate 0.66% among 230,000 | AID 485360, 2010; note: % is set by controls: 0 for no effect and ±100 for the full control effect; nearly all actives have a fitted effect of over 60% in size
#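 Displacement of a biotinylated histone H3(1-15) peptide monomethylated at Lys9 (75 nM) from L3MBTL1 (50 nM) was measured by AlphaScreen after a 30 min room-temperature compound incubation; cefsulodin titration served as intraplate control.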
# JMJD2A Tudor inh: qHTS Assay for Inhibitors of JMJD2A-Tudor Domain; AID 504339, 2011; hit rate 4.4% among 390,000; Potency, µM (doses to about 114 µM), inactives show at the highest dose activity change, negative = inhibition, most hits filed as inhibitors; Lysine-specific demethylase 4A (Homo sapiens), O75164; AlphaScreen JMJD2A-Tudor / H3K4me3 peptide binding; note: % is set by controls: 0 for no effect and ±100 for the full control effect; nearly all actives have a fitted effect of over 50% in size
# BAZ2B block: qHTS Assay for Inhibitors of BAZ2B; AlphaScreen BAZ2B-H3K14Ac peptide displacement; Potency, µM (series often up to 114 µM), without a hit: at the highest dose activity change, negative = inhibition, hits mostly inhibitors; hit rate 4.4% among 360,000; AID 504333, 2011; note: % is set by controls: 0 for no effect and ±100 for the full control effect; nearly all actives have a fitted effect of over 60% in size
#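 Complex of BAZ2B and biotin-H3K14Ac (50 nM apiece) forms over 30 min at RT, then faces library compounds up to 110 uM for another 30 min; AlphaScreen beads added, 20 min dark incubation, luminescence read.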
# Sfp inh: qHTS Assay for Inhibitors of Bacillus subtilis Sfp phosphopantetheinyl transferase (PPTase); 4'-phosphopantetheinyl transferase ffp (Bacillus subtilis), Q9F4F7; Biochemical Sfp PPTase activity, qHTS; Potency, µM, inactives show largest response in the series, negative = inhibition, most hits filed as inhibitors; hit rate 3.5% among 310,000; AID 1490, 2009;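 note: the enzyme is Sfp with the accession as filed and its product quenches rhodamine fluorescence; 0% = enzyme reaction without inhibitor and -100% = no enzyme wells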
#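 Fluorescence-quenching assay with 15 nM Sfp, 5 uM rhodamine-CoA and 12.5 uM BHQ-2-labelled ybbR peptide in pH 7.6 Hepes/MgCl2 buffer. Enzyme was pre-incubated with compound for 15 min at room temperature. Rate was taken from the 30-min fluorescence change (525/598 nm).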
# The depositor's hits bear a star; ? = inconclusive; nt = no result given; [ ] = remark or other dose. Most compounds without a hit are left out; they make up all but 12% or so of the library. Calls come from the whole dose curve; as a rule, active = well fitted curve in the direction sought with a large enough effect; inconclusive = small, poorly fitted or top-dose-only effect, or another doubt; inactive = no such curve, though single readings can be large; an effect the other way counts as inactive or inconclusive. Potency is the fitted concentration of half-maximal effect.
SMILES,HP1b binding inh,G9a inh,L3MBTL1 inh,JMJD2A Tudor inh,BAZ2B block,Sfp inh
COc1ccc(CCN2C(=O)c3cccnc3C2=O)cc1OC,13%,-42%,-3%,-12%,79µM*,30%
CCN1C(=O)/C(=C2/C(=O)N3c4c(cc(OC(C)=O)cc42)C(C)=CC3(C)C)SC1=S,?,2.8µM*,-22%,?,2µM*,7%
O=C(O)/C=C/c1cccc(OCc2ccccc2)c1,1%,17%[59 µM],-1%,-8%,-17%,10%
Cc1ccccc1NS(=O)(=O)c1ccc2[nH]cc(C(=O)NC(C)c3ccccc3)c(=O)c2c1 (centres undefined),-12%,-38%[59 µM],nt,?,?,nt
CCc1nn2c(=O)cc(COC(=O)c3ccc(NC(=O)c4cccs4)cc3)nc2s1,31%,9%[12.7 µM],nt,6%,-4%,nt
Cc1cc(NC(=O)CSc2ccc3nnc(-c4cccc(F)c4)n3n2)no1,24%,22µM*,-4%,-1%,-2%,-7%
CCOC(=O)C1CCCN(C(=O)c2nn(-c3ccc(C)cc3)c(=O)c3c2c2ccccc2n3C)C1 (centres undefined),30%,-20%[59 µM],nt,-14%,nt,nt
CN(C)/C=N/c1nc(-c2ccc3c(c2)OCO3)cs1,4%,-17%,-18%,-13%,-30%,10%
COc1ccc(OC)c2sc(Cl)nc12,-4%,28µM*,5%,4%,9%,-19%
Nc1ccc2ccccc2c1N=Nc1ccccc1,13µM*,nt,nt,13µM*,nt,nt
O=C(NCCCN1CCCCCC1)[C@@H](c1ccccc1)C1CCCCC1,nt,nt,nt,nt,nt,5%
COC(=O)C1=C(C(=O)OC)[C@@H]2N(C)c3ccc(OC)cc3[C@@]23C[C@@H](C(=O)OC)N(S(=O)(=O)c2ccc(C(F)(F)F)cc2)C3=N1,nt,nt,nt,nt,nt,2%
O=S(=O)(Nc1ccccc1)c1ccc(NS(=O)(=O)c2c(F)cccc2F)cc1,21%,50µM*,nt,-14%,-4%,8%
O=C(NNS(=O)(=O)c1ccccc1)c1cccc([N+](=O)[O-])c1,21%,?,11%,13µM*,-8%,7%
O=C(N/N=C/c1ccc(C(=O)O)cc1)C1=NNC(c2ccccc2)(c2ccccc2)C1,35%,0%,6%,79µM*,?,-11%
CCc1ccc(-n2c(=O)c3c4c(sc3n(CC(=O)c3ccc(F)cc3)c2=O)CCC4)cc1,13%,0%[59 µM],nt,-16%,2%,nt
CC1(C)O[C@@H]2[C@H](O1)[C@@H](COS(=O)(=O)O)O[C@H]2n1c(=S)[nH]c2c(=O)[nH]c(N)nc21,-24%,13%[2.33 µM],-15%,20µM*,-6%,nt
COc1ccc(CCCc2nnc(SCC(=O)Nc3ccc(C)cc3)o2)cc1,33%,?,nt,-9%,1%,nt
O=Cc1sc(=O)n(Cc2cccc(C(=O)O)c2)c1Cl,41%[57 µM],?,-30%,-17%,2%,45µM*
COc1ccc(NC(=O)CN2C(=O)S/C(=C/c3cccn3-c3ccc(C(=O)O)cc3)C2=O)cc1,nt,22µM*,nt,nt,18µM*,-5%
O=C1CN(c2nc3ccccc3n3cnnc23)CC(=O)N1CCc1ccccc1,31%,79µM*,14%,-10%,-4%,1%
CCOc1ccc(NC(=O)CN2C(=O)C3(SCC(=O)N3c3ccc(F)cc3)c3ccccc32)cc1 (centres undefined),24%,-31%[59 µM],nt,-20%,0%[57.1 µM],nt
